Measured potencies and affinities stand elsewhere.
molecular target: NAD-dependent protein deacylase sirtuin-5, mitochondrial (Homo sapiens) (UniProt Q9NXA8); assay: blockers of sirtuin-5 peptide desuccinylation – biochemical, fluorescence imaging, cherry-pick, set 6, dose response (AID 720597); settings: Purified SirT5, succinyl-peptide-AMC/trypsin fluorescence; series mostly up to 15 µM; activity change, negative = inhibition: at the top concentration;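 also: lower AMC signal can also come from blocking the trypsin step; 0% = median of neutral control wells and -100% = median of positive control wells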
Sequence (Q9NXA8 whole entry, looked up): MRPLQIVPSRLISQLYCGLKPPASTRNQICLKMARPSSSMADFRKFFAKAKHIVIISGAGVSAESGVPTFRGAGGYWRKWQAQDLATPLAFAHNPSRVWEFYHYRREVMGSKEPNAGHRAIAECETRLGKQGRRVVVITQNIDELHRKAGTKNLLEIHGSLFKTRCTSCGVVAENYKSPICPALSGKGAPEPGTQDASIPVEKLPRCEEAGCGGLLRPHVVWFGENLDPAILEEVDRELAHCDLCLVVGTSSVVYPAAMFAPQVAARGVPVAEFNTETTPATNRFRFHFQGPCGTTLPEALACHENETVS

Activity change, negative = inhibition, inactive:
O=C(NCC[C@@H]1CC[C@H](NS(=O)(=O)c2cccc(F)c2)[C@@H](CO)O1)C1CCOCC1 15.4%, C[C@H](CO)N1C[C@H](C)[C@@H](CN(C)Cc2ccc(Cl)c(Cl)c2)Oc2c(NC(=O)c3ccc(-c4nccs4)cc3)cccc2C1=O -6.33% [at 3.8 µM], COc1cccc(CNC(=O)C[C@H]2CC[C@H]3[C@H](COc4ccc(NS(=O)(=O)c5ccccc5F)cc4C(=O)N3C)O2)c1 2.21%, C[C@H]1CN([C@@H](C)CO)C(=O)c2cc(C#CCC3CCCC3)cnc2O[C@H]1CN(C)C(=O)c1cnccn1 -15.1%, COc1ccc(S(=O)(=O)Nc2ccc3c(c2)C(=O)N([C@H](C)CO)C[C@@H](C)[C@H](CN(C)S(=O)(=O)c2ccccc2)OCCCC[C@@H](C)O3)cc1 -23.2%, C[C@H]1CN([C@@H](C)CO)C(=O)c2cc(NS(=O)(=O)c3ccc(Cl)cc3)ccc2O[C@H]1CN(C)Cc1ccc(Cl)c(Cl)c1 -3.12%, CN1c2ccc(-c3ccc(F)cc3)cc2[C@@H]2[C@@H](CCN2C(=O)c2ccncc2)[C@@H]1CO -11.8%, CC(C)CC#Cc1ccc2c(c1)O[C@@H](CN(C)C(=O)NC1CCCC1)[C@H](C)CN([C@H](C)CO)S2(=O)=O -5.15%, CCOc1ccc(C)cc1S(=O)(=O)n1ccnc1C -12.4%, CC(C)NC(=O)N(C)C[C@H]1Oc2ccc(NC(=O)Cc3ccccc3)cc2C(=O)N([C@H](C)CO)C[C@@H]1C 8.2%, C[C@H](CO)N1C[C@H](C)[C@@H](CN(C)Cc2ccc(Cl)c(Cl)c2)Oc2ccc(NS(=O)(=O)c3ccc(Cl)cc3)cc2CC1=O 38.2%
